Our source for the growth values is PubChem BioAssay (NCI).

This is part of a sample that, as a whole, favours compounds with a hit. Of some 83,000 tested, about 20% had one in any assay.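 Values shown are percent growth following 48 h exposure of cells in 96-well plates to a single concentration of compound; below 10 was considered active.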 Unmarked numbers belong to inactive results. Active and inactive are the calls of the source.

Test systems include NCI-H23 lung; NCI-H226 lung; HOP-62 NSCLC; NCI-H460 lung; HOP-92 NSCLC; NCI-H522 lung; A549/ATCC NSCLC; 786-0 renal; COLO 205 colon; DU-145 prostate; K-562 leukemia; MALME-3M melanoma; MDA-MB-231 breast; RXF 393 renal; SF-268 CNS; SF-295 CNS; SF-539 CNS; M14 melanoma; UACC-257 melanoma.
Holding throughout (assay): NCI-60 one-dose screen, 48 h (100 = growth as untreated, 0 = no growth, -100 = all killed)
Holding throughout (details): 10 µM

For `CNC(=O)c1cc(Oc2ccc3c(c2)sc2nc(-c4ccc(N)cc4)cn23)ccn1`, the growth was 35% in the assay with NCI-H23 lung; 61.8% in the assay with NCI-H226 lung; 46.8% with HOP-62 NSCLC; 10.1% in the assay with NCI-H460 lung; 58.4% in the assay on HOP-92 NSCLC; -22.6% (active) in the assay on NCI-H522 lung. Besides, the growth with A549/ATCC NSCLC is 24.5%; in the assay on 786-0 renal it was 19.4%; in the assay with COLO 205 colon it was -11.1% (active); in the assay on DU-145 prostate, 7.79% (active); in the assay with K-562 leukemia it was 12%; in the assay with MALME-3M melanoma, 66.8%. Besides, the growth with MDA-MB-231 breast is 22.2%; in the assay with RXF 393 renal it was 43.8%; in the assay on SF-268 CNS it was 41.9%; with SF-295 CNS, 18%; in the assay on SF-539 CNS, 6.43% (active); in the assay with M14 melanoma, 15.5%.
As for `COc1cc2cc(Oc3ccc(NC(=O)Nc4cccc(C(F)(F)F)c4)cc3)c(C)nc2cc1OC`, the growth in the assay on NCI-H23 lung is 6.78% (active); in the assay on NCI-H226 lung it was -23.5% (active); in the assay with HOP-62 NSCLC it was 25%; with NCI-H460 lung, 2.68% (active); in the assay with HOP-92 NSCLC it was -29.5% (active); with NCI-H522 lung, -17.4% (active). Moreover, the growth in the assay with A549/ATCC NSCLC is 3.09% (active); with 786-0 renal, 15.1%; in the assay on COLO 205 colon, -20.2% (active); with DU-145 prostate, 26.7%; in the assay with K-562 leukemia it was 11.5%; in the assay with MALME-3M melanoma, 7.22% (active). The growth in the assay on MDA-MB-231 breast was -8.32% (active); with RXF 393 renal, -13.1% (active); with SF-268 CNS, 29.2%; with SF-295 CNS it was -15% (active); in the assay with SF-539 CNS it was 11.7%; in the assay with UACC-257 melanoma, -14.5% (active). Besides, the growth in the assay with M14 melanoma was 22.7%.
`O=S(=O)(O)c1cccc(Nc2ccc3ccccc3c2)c1`: the growth was 92% in the assay on NCI-H23 lung; 86.5% in the assay on NCI-H226 lung; 84.4% with HOP-62 NSCLC; 101% in the assay with NCI-H460 lung; 74.8% in the assay on HOP-92 NSCLC; 87.9% in the assay with NCI-H522 lung. Besides, the growth is 94.1% in the assay with A549/ATCC NSCLC; 104% in the assay on 786-0 renal; 97.8% in the assay on COLO 205 colon; 109% in the assay on DU-145 prostate; 98.7% with K-562 leukemia; 88.1% in the assay with MALME-3M melanoma. Further, the growth was 90.1% with MDA-MB-231 breast; 107% in the assay on RXF 393 renal; 95.8% with SF-268 CNS; 104% in the assay on SF-295 CNS; 102% in the assay on SF-539 CNS; 89.7% with UACC-257 melanoma. The growth with M14 melanoma is 92.7%.
As for `COc1ccc(/C=C/C(=O)C(=O)/C=C/c2ccc(OC)c(OC)c2)cc1OC`, the growth with NCI-H23 lung is 21.6%; in the assay with NCI-H226 lung, 38.9%; in the assay on HOP-62 NSCLC, 93.2%; in the assay with NCI-H460 lung, 51.7%; with HOP-92 NSCLC it was 109%; with NCI-H522 lung, 47.8%. Besides, the growth with A549/ATCC NSCLC is 69.9%; in the assay on 786-0 renal, 3.43% (active); in the assay on COLO 205 colon, -20.8% (active); with DU-145 prostate it was 22.5%; with K-562 leukemia, 7.11% (active); in the assay on MALME-3M melanoma, 54.5%. In addition, the growth with MDA-MB-231 breast was 2.99% (active); in the assay with RXF 393 renal it was -63.3% (active); in the assay on SF-268 CNS it was 13.2%; in the assay on SF-295 CNS, 73.8%; with SF-539 CNS it was 6.56% (active); in the assay on M14 melanoma, -10.5% (active).
Turning to `N#Cc1c(-c2ccc(Cl)cc2)csc1NC(=O)Nc1ccc(Cl)c(C(F)(F)F)c1`, the growth with NCI-H23 lung is 15.8%; with NCI-H226 lung it was 8.81% (active); in the assay on HOP-62 NSCLC it was 14.5%; with NCI-H460 lung it was 2.11% (active); in the assay on HOP-92 NSCLC it was -9.88% (active); in the assay on NCI-H522 lung, -12.8% (active). Also, the growth is 18.3% with A549/ATCC NSCLC; 35.9% in the assay on 786-0 renal; -30.4% (active) in the assay with COLO 205 colon; 5.84% (active) in the assay on DU-145 prostate; 9.03% (active) in the assay on K-562 leukemia; -26.7% (active) in the assay on MALME-3M melanoma. The growth is 2.12% (active) in the assay on MDA-MB-231 breast; 33.7% with RXF 393 renal; 27.8% with SF-268 CNS; -27.2% (active) in the assay on SF-295 CNS; 31.5% in the assay on SF-539 CNS; 8.06% (active) with M14 melanoma.
Consider `O=C(O)c1ccc(-n2cc(CNc3ccc(Cl)cc3)c(-c3ccccc3)n2)cc1`, for which the growth in the assay with NCI-H23 lung is 98.4%; with NCI-H226 lung, 99.1%; in the assay on HOP-62 NSCLC, 111%; with NCI-H460 lung, 88.6%; in the assay with HOP-92 NSCLC it was 99.9%; with NCI-H522 lung, 75.8%. For the same compound, the growth with A549/ATCC NSCLC was 84.6%; in the assay on 786-0 renal it was 94.7%; in the assay with COLO 205 colon, 97.8%; in the assay on DU-145 prostate, 95.7%; in the assay with K-562 leukemia, 77.5%; in the assay on MALME-3M melanoma it was 79.9%. Besides, the growth with MDA-MB-231 breast was 88.6%; in the assay with RXF 393 renal, 98.6%; in the assay with SF-268 CNS it was 100%; with SF-295 CNS, 80.5%; in the assay on SF-539 CNS it was 82.6%; in the assay on M14 melanoma it was 94.3%.
